Measurements from PubChem BioAssay AID2283221 (EPA ToxCast).
Results filed as inconclusive are left out. Activity calls are given as the source filed them. The calls were made as follows: active = hit-call score of the fitted dose curve at least 0.9, where 1 is the maximum; inconclusive = response in the unintended direction; inactive = score below 0.9.

What follows are compounds tested against human Spleen Associated Tyrosine Kinase (Syk), SYK (gene 6850) (UniProt P43405) (assay: NVS_ENZ_hSyk: NovaScreen (NVS) Enzymatic Assay for human Spleen Associated Tyrosine Kinase (Syk)).
Method: NVS_ENZ_hSyk is a biochemical, single-readout assay that uses extracted gene-proteins in a cell-free assay. Measurements were taken 1 hour after chemical dosing in a 96-well plate.NVS_ENZ_hSyk is one of one assay component(s) measured or calculated from the NVS_ENZ_hSyk assay. It is designed to make measurements of enzyme activity, a form of enzyme reporter, as detected with fluorescence intensity signals by Fluorescence and electrophoretic mobility shift technology.Data from the assay component NVS_ENZ_hSyk was analyzed into 1 assay endpoint. This assay endpoint, NVS_ENZ_hSyk, was analyzed in the positive analysis fitting direction relative to DMSO as the negative control and baseline of activity. Using a type of enzyme reporter, loss-of-signal activity can be used to understand changes in the enzymatic activity as they relate to the gene SYK. Furthermore, this assay endpoint can be referred to as a primary readout, because this assay has produced […] where this one serves a enzymatic activity function. To generalize the intended target to other relatable targets, this assay endpoint is annotated to the kinase intended target family, where the subfamily is non-receptor tyrosine kinase.
Binding assays used specific radioligands (tritiated, iodinated) with non-radioactive competitive displacement ligands in agonist or antagonist protocols (as indicated) and various reference compounds and inhibitors to titrate specific binding to receptors and transporters. Most enzyme assays (CYPs, kinases, phosphatases, proteases, HDACs) used recombinant protein and specific substrates (fluorescence mostly, some colorimetric and radioactive) and inhibitors, followed by a biochemical separation of substrate and product. All assays for the biochemical HTS were initially run in duplicate at a single concentration (10 uM for CYP450 assays and 25 uM for all others). Assay-chemical combinations meeting a pre-defined threshold (e.g., 30% inhibition and other criteria defined below) were then run in singleton concentration-response format with maximum concentration of 20 uM for CYPs and 50 uM for all others. Each assay was run with positive and negative controls, and concurrent controls on every plate. The follow-up (secondary) screen tested active chemical-pairs in concentration series, as well as a few additional assays not tested in the primary screen, some selected negative inactives, and several cases re-run in the concentration series for confirmatory purposes.

SMILES	AC50	outcome
S=C(S)NCCNC(=S)S.[Mn+2].[S-]C([S-])=NCCN=C([S-])[S-].[Zn+2]	9.71 µM (active)	
CCNc1nc(Cl)nc(NC(C)C)n1		inactive
O=C(O)C1(C(=O)Nc2ccc(Cl)cc2Cl)CC1	15.4 µM (active)	
COP(N)(=O)SC (configuration not stated)		inactive
CCOCN(C(=O)CCl)c1c(C)cccc1CC		inactive
CC[C@H](C)[C@H]1O[C@]2(C=C[C@@H]1C)C[C@@H]1C[C@@H](C/C=C(\C)[C@@H](O[C@H]3C[C@H](OC)[C@@H](O[C@H]4C[C@H](OC)[C@@H](NC)[C@H](C)O4)[C@H](C)O3)[C@@H](C)/C=C/C=C3\CO[C@@H]4[C@H](O)C(C)=C[C@@H](C(=O)O1)[C@]34O)O2		inactive
CNc1cnn(-c2cccc(C(F)(F)F)c2)c(=O)c1Cl		inactive
